# Measurements published in PubChem BioAssay.
# “And” between values parts separate entries of the source, which are not always exact repeats. Equal entries are not always repeated. Inconclusive results are not listed. Some structures have more than one record in an assay (separate samples or runs), and their calls can disagree. The source made the active and inactive calls. Unless noted, no stated cut-off is given here; in the data, active means inhibition above about 80%; inactive means the rest.
# Tests used:
# [1] = liver-stage malaria parasite growth inhibition, primary screen, cell-based, HepG2, luciferase luminescence, HepG2 viability (AID 624349; in the data active means parasite load remaining mostly below about 12%, no sharp cut-off; inactive means mostly above about 10%;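 further: 100% = mean of DMSO negative control wells on the same plate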); settings: P. berghei liver stage in HepG2, luciferase luminescence, concentration not given here; parasite load remaining: stronger effect = lower value; viability: measured here: HepG2 viability without parasites
# [2] = SU-DIPG-VI glioma cell viability, MIPE4.0 library, CellTiter-Glo luminescence, qHTS (AID 1347066; cut-off not given, nearly all actives have AC50 up to about 30 µM;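 further: cells exposed to compound for 48 hours before readout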); settings: CellTiter-Glo ATP luminescence
# [3] = SU-DIPG-XXV glioma cell viability, MIPE5.0 library, qHTS (AID 1347068; cut-off not given, nearly all actives have IC50 up to about 30 µM;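 on IC50: cells exposed to compound for 48 hours before viability readout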)
# [4] = modifiers of HSF1 nuclear foci, imaging, Selleck Cancer Library (AID 1347162; in the data active means plate-normalised HSF1 focus index below about 0.46); settings: human cells, at 10 µM; SSMD: measured here: HSF1 foci SSMD mean; cell count: measured here: cell number; plate-normalised HSF1 focus index: stronger effect = lower value
# [5] = JHH-DIPG-1 glioma cell viability, MIPE5.0 library, CellTiter-Glo luminescence, qHTS (AID 1347067; cut-off not given, nearly all actives have AC50 up to about 26 µM;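 further: cells exposed to compound for 48 hours before readout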); settings: JHH-DIPG-1 glioma viability, CellTiter-Glo ATP luminescence
# [6] = viability loss in pontine glioma line – cell-based, SU-DIPG-XXV, MIPE5.0, CellTiter-Glo, qHTS, dose response (AID 1347065; cut-off not given, nearly all actives have AC50 up to about 26 µM;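 further: cells exposed to compound for 48 hours before ATP readout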); settings: CellTiter-Glo ATP luminescence
# [7] = sensitizers of A549 cells to miR-34 induction, primary screen, imaging, A549 dox-inducible miR-34, nuclei and caspase counts (AID 1347080;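 active means compounds whose cell count with miR-34 switched on is under 0.7 times the count with it off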); settings: A549 miR-34 inducible, Hoechst nuclei count, 48 h
# [8] = survival rescue of mitochondrial mutant cells in low glucose, primary screen, MELAS cybrids, Rieske KO mouse fibroblasts, CellTiter-Glo (AID 1508586;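 active means mean z-score across replicates of 1.96 or higher in either the MELAS or the Rieske mutant cell line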;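 further: z relative to plate mean and SD of compound and empty wells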)
# [9] = LFS_MB_P medulloblastoma growth inhibition, cell-based, chromothripsis tumors, cisplatin or BGB combos (AID 1671449); settings: LFS_MB_P medulloblastoma cells;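 further: cells exposed for 96 hours; 0% = vehicle DMSO and 100% = killing by high DMSO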
# [10] = HDN33 neuroblastoma growth inhibition, cell-based, chromothripsis tumors, cisplatin or BGB combos (AID 1671450); settings: HDN33 neuroblastoma cells, stronger effect = higher value;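 further: cells exposed to compound for four days; 0% = vehicle DMSO and 100% = cell killing by high DMSO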
# [11] = ICB984 medulloblastoma cell growth inhibition, synergistic combos for chromothripsis tumors, cisplatin or BGB combos (AID 1671451; call rule not given here;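 further: cells exposed for 96 hours before readout; 0% = vehicle DMSO and 100% = killing by high DMSO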); settings: ICB984 medulloblastoma cells, drug combinations, stronger effect = higher value
# [12] = LFS_MB_1R medulloblastoma cell growth inhibition, synergistic combos for chromothripsis tumors, cisplatin or BGB combos (AID 1671452); settings: LFS_MB_1R medulloblastoma cells, stronger effect = higher value;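 further: cells exposed for 96 hours before readout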
# [13] = HTB85 osteosarcoma cell growth inhibition, synergistic combos for chromothripsis tumors, BGB or cisplatin IC20 combos (AID 1671453); settings: HTB85 osteosarcoma cells, drug combinations, stronger effect = higher value;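 further: cells exposed for 96 hours before readout; 0% = vehicle DMSO and 100% = high DMSO killing control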
# [14] = CRL2098 osteosarcoma cell growth inhibition, synergistic combos for chromothripsis tumors, BGB or cisplatin IC20 combos (AID 1671454); settings: CRL2098 osteosarcoma cells, drug combinations, stronger effect = higher value;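 further: cells exposed for 96 h before readout; 0% = vehicle DMSO and 100% = killing by high DMSO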
# [15] = HD-MB03 medulloblastoma cell growth inhibition, synergistic combos for chromothripsis tumors, BGB or cisplatin IC20 combos (AID 1671455; in the data active means inhibition above about 83%;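 further: 0% = vehicle DMSO and 100% = high DMSO as cytotoxic control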); settings: HD-MB03 medulloblastoma cells, stronger effect = higher value
# [16] = UWB1.289 ovarian carcinoma cell growth inhibition, synergistic combos for chromothripsis tumors, BGB or cisplatin combos (AID 1671456); settings: UWB1.289 ovarian carcinoma cells, stronger effect = higher value;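 further: cells exposed to compound for four days; 0% = vehicle DMSO and 100% = killing by high DMSO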
# [17] = LFS_MB_2R medulloblastoma cell growth inhibition, synergistic combos for chromothripsis tumors, cisplatin combos (AID 1671457); settings: LFS_MB_2R medulloblastoma cells, stronger effect = higher value;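 further: cells exposed to compound for four days before readout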
# [18] = MDA-MB-436 breast carcinoma cell growth inhibition, synergistic combos for chromothripsis tumors, BGB or cisplatin combos (AID 1671458; call rule not given here;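 further: cells exposed for 96 hours; 0% = vehicle DMSO and 100% = killing by high DMSO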); settings: MDA-MB-436 breast carcinoma growth inhibition, drug combinations, stronger effect = higher value
# [19] = UWB1.289_BRCA1 ovarian cancer growth, cell-based, BGB or cisplatin combinations (AID 1671459); settings: UWB1.289 BRCA1 ovarian carcinoma, drug combinations, stronger effect = higher value
# [20] = human astrocyte viability loss, single and combined drugs, cytotoxicity control for chromothriptic childhood tumor combination screen, cell-based, BGB or cisplatin IC20 combos (AID 1671460); settings: Human astrocytes, drug combinations, stronger effect = higher value;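 further: cells exposed to compounds for 96 hours before viability readout; 0% = vehicle and 100% = killing control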
# [21] = growth inhibition of BT084 medulloblastoma cells, cell-based, ICGC_MB145, cisplatin and BGB IC40 combos (AID 1671461); settings: drug combinations, stronger effect = higher value;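 further: cells exposed to drugs for 96 hours; 0% = vehicle DMSO and 100% = high DMSO full killing control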
# [22] = growth inhibition of RCMB18 medulloblastoma cells, cell-based, cisplatin and BGB IC40 combos (AID 1671462); settings: stronger effect = higher value;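 further: cells exposed to compound for four days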
# [23] = growth inhibition of CRL1545 osteosarcoma cells, cell-based, cisplatin and BGB IC20 combos (AID 1671464); settings: stronger effect = higher value;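 further: cells exposed to compound for 96 hours before readout; 0% = vehicle DMSO and 100% = high DMSO killing control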
# [24] = measured here: combination with BGB IC40, at 0.05 µM
# [25] = measured here: with BGB IC20 combination, at 0.5 µM
# [26] = measured here: with cisplatin IC20 combination, at 0.5 µM
# [27] = measured here: combination with cisplatin, at 0.5 µM
# [28] = measured here: combination with cisplatin, at 5 µM
compound,measurement,setting,value
NC(=O)c1ccc2nc(-c3ccc(Oc4ccc(Cl)cc4)cc3)[nH]c2c1,parasite load remaining,[1],38.6% (inactive)
same,viability,[1],91.3%
same,outcome,[2],inactive
same,outcome,[3],inactive
same,SSMD,[4],0.89
same,cell count,[4],6720
same,plate-normalised HSF1 focus index,[4],1.06 (inactive)
O=C(Nc1cccnc1)c1cc(-c2ccnc(F)c2)ccc1OCc1ccccc1,AC50,[5],18.6 µM (active)
CCOC(=O)C1=CCCCC1S(=O)(=O)Nc1ccc(F)cc1Cl (configuration not stated),outcome,[3],inactive
COC1CC(C(=O)c2ccc3c(N)ncc(-c4ccc(-c5cnn(C)c5)cc4)c3n2)C1 (configuration not stated),outcome,[5],inactive
same,outcome,[3],inactive
COc1cc2nccc(Oc3ccc(NC(=O)c4cn(C(C)C)c(=O)n(-c5ccc(F)cc5)c4=O)cc3F)c2cc1OC,outcome,[5],inactive
same,outcome,[3],inactive
CC(=O)O/N=C1\C(=O)N(Cc2cc(Cl)ccc2Cl)c2ccc(Cl)cc21,AC50,[5],23.5 µM (active)
same,IC50,[3],8.33 µM (active)
CC#CC(=O)N1CC[C@@H](n2c(=O)n(-c3ccc(Oc4ccccc4)cc3)c3c(N)ncnc32)C1,outcome,[3],inactive
O=C(Nc1cccc(Br)c1)c1cccc(S(=O)(=O)N2CCCCCC2)c1,outcome,[2],inactive
CNCc1ccc(-c2cc(-c3nc(-c4ccc(S(=O)(=O)C(C)C)cc4)cnc3N)on2)cc1,AC50,[6],6.61 µM (active)
same,fold change,"[7]; stronger effect = lower value, cell number ratio, induced over uninduced",1.09 (inactive)
same,fold change,[7]; measured here: relative caspase fold change +Dox/-Dox,0.389
same,cell count,"[7]; measured here: total cells with miR-34 induction, stronger effect = lower value",2400
same,cell count,[7]; measured here: total cells without miR-34 induction,2210
same,z-score,"[8]; MELAS cybrid survival, CellTiter-Glo 48 h, stronger effect = higher value",2.18 (active)
same,z-score,"[8]; Rieske KO mouse fibroblast survival, CellTiter-Glo 72 h",-0.548
same,inhibition,"[9]; at 0.5 µM, stronger effect = higher value",-32.1% (inactive) and 15.3% (inactive)
same,inhibition,"[9]; measured here: combination with BGB IC20, at 0.005 µM",12.2% and -16.2%
same,inhibition,"[9]; measured here: combination with BGB IC40, at 0.005 µM",9.32% and -55%
same,inhibition,[9]; [24],-2.44% and -42.7%
same,inhibition,"[9]; measured here: combination with cisplatin, at 0.5 µM, stronger effect = higher value",-68.5% and 16.4%
same,inhibition,"[9]; measured here: combination with cisplatin, at 5 µM, stronger effect = higher value",96.1% and -3.93%
same,inhibition,"[10]; BGB combo, at 5 µM",99.9% and 91.5%
same,inhibition,[10]; at 0.5 µM,81% (active) and 55% (inactive)
same,inhibition,"[10]; cisplatin combo, at 5 µM",99.7% and 98.8%
same,inhibition,[10]; [25],74.7% and 52.8%
same,inhibition,[10]; [26],84.9% and 61.2%
same,inhibition,"[10]; single agent, at 5 µM",99.6% and 97.3%
same,inhibition,"[11]; BGB IC20 combo, at 0.005 µM",10% and -1.43%
same,inhibition,"[11]; BGB IC40 combo, at 0.005 µM",46.6% and 13%
same,inhibition,"[11]; BGB IC40 combo, at 0.05 µM",102%
same,inhibition,[11]; at 0.5 µM,-9.05% (inactive) and -13.1% (inactive)
same,inhibition,"[11]; cisplatin combo, at 0.05 µM",102% and 103%
same,inhibition,"[11]; cisplatin combo, at 0.5 µM",-4.28% and -29.4%
same,inhibition,"[11]; cisplatin combo, at 5 µM",0.208% and -7.66%
same,inhibition,"[11]; measured here: 5 uM single agent, at 5 µM",4.2% and -17.2%
same,inhibition,[12]; at 0.5 µM,-10.6% (inactive) and -30.6% (inactive)
same,inhibition,[12]; [24],-16.3% and -24.4%
same,inhibition,[12]; [27],-6.99% and -51.5%
same,inhibition,[12]; [28],103% and 92%
same,inhibition,[13]; at 0.5 µM,67.2% (inactive) and 53.2% (inactive)
same,inhibition,"[13]; measured here: with BGB IC20, at 0.5 µM",67.9% and 66.3%
same,inhibition,"[13]; measured here: with BGB IC20, at 5 µM",99.8% and 98.3%
same,inhibition,"[13]; measured here: with cisplatin IC20, at 0.5 µM",78.5% and 60.7%
same,inhibition,"[13]; measured here: with cisplatin IC20, at 5 µM",99.8% and 88.8%
same,inhibition,"[13]; single agent, at 5 µM",99.8% and 79%
same,inhibition,[14]; at 0.5 µM,45.2% (inactive) and 30% (inactive)
same,inhibition,"[14]; measured here: combination with BGB at IC20, at 0.5 µM",27% and 27.5%
same,inhibition,"[14]; measured here: combination with cisplatin at IC20, at 0.5 µM",60.9% and 31.3%
same,inhibition,[15]; at 0.5 µM,87.3% (active) and 58.6% (inactive)
same,inhibition,"[15]; measured here: combo with BGB at IC20, at 0.5 µM",82.9% and 61.6%
same,inhibition,"[15]; measured here: combo with cisplatin at IC20, at 0.5 µM",96.2% and 87.4%
same,inhibition,[16]; at 0.5 µM,83% (active) and 72.2% (inactive)
same,inhibition,"[16]; measured here: inhibition with BGB combination, at 0.05 µM",7.96% and -9.18%
same,inhibition,"[16]; measured here: inhibition with cisplatin combination, at 0.05 µM",41.3% and 1.85%
same,inhibition,[17]; at 0.5 µM,13.8% (inactive) and -20% (inactive)
same,inhibition,[17]; [27],29.2% and -5.7%
same,inhibition,[17]; [28],104% and 53.6%
same,inhibition,[18]; at 0.5 µM,55.5% (inactive) and 36% (inactive)
same,inhibition,"[18]; measured here: BGB combination, at 0.5 µM",34.5% and 11.4%
same,inhibition,"[18]; measured here: BGB combination, at 5 µM",82.1% and 63.6%
same,inhibition,"[18]; measured here: cisplatin combination, at 0.5 µM",76.4% and 54%
same,inhibition,"[18]; measured here: cisplatin combination, at 5 µM",109% and 82.4%
same,inhibition,"[19]; BGB combination, concentration series, at 5 µM",101% and 97.7%
same,inhibition,[19]; at 0.5 µM,90.3% (active) and 82.2% (active)
same,inhibition,"[19]; cisplatin combination, concentration series, at 5 µM",84.8% and 106%
same,inhibition,[20]; at 0.5 µM,-32% (inactive) and -35.2% (inactive)
same,inhibition,"[20]; measured here: combo with BGB IC20, at 0.5 µM",-34.1% and -25.6%
same,inhibition,"[20]; measured here: combo with cisplatin IC20, at 0.5 µM",-44.2% and -41.4%
same,inhibition,[21]; at 0.5 µM,29.8% (inactive) and 12.8% (inactive)
same,inhibition,"[21]; cisplatin combination, at 0.5 µM",27.7% and 16.2%
same,inhibition,"[21]; cisplatin combination, at 5 µM",109% and 105%
same,inhibition,"[21]; measured here: BGB IC40 combination 0.05 uM, at 0.05 µM",-22.6% and -25.3%
same,inhibition,"[21]; single agent, at 5 µM",107% and 108%
same,inhibition,[22]; at 0.5 µM,31.8% (inactive) and 0.94% (inactive)
same,inhibition,"[22]; cisplatin combo, at 5 µM",104% and 103%
same,inhibition,"[22]; measured here: BGB IC40 combination, at 0.05 µM",11.9% and -20.4%
same,inhibition,[22]; [27],38.1% and -11.6%
same,inhibition,"[22]; single agent, at 5 µM",101%
same,inhibition,[23]; at 0.5 µM,95% (active) and 91% (active)
same,inhibition,[23]; [25],91.2% and 85.8%
same,inhibition,[23]; [26],96.8% and 93.6%
same,inhibition,"[23]; single agent, at 0.05 µM",35.3% and -10.3%
same,inhibition,"[23]; single agent, at 5 µM",99.8% and 99.5%
